Measured values from PubChem BioAssay (NCATS).
“And” between values parts separate entries of the source, which are not always exact repeats. Equal entries are not always repeated. Inconclusive results are not listed. The source made the active and inactive calls. Unless noted, the call rests on the fitted dose curve; in most records, active means well fitted inhibition curve with a large enough effect; inconclusive means small, poorly fitted or top-dose-only effect; inactive means flat fitted curve, though single readings scatter.

Tests used:
[1] = qHTS assay for small molecule agonists of retinoid X receptor alpha signaling (AID 588544); conditions: HEK293T RXRa-UAS-bla, beta-lactamase reporter, 18 h; 530 nm emission
[2] = qHTS assay for small molecule antagonists of retinoid X receptor alpha signaling (AID 588546; active means well fitted inhibition curve with a large enough effect in the signal ratio, with a control signal flat, not every such curve was filed as active; the % refers to the signal ratio;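 further: cells stimulated with 9-cis-retinoic acid as agonist; on the % scale 0 is the no-effect control and ±100 the full control effect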); conditions: HEK293T RXRa-UAS-bla, beta-lactamase ratio, antagonist mode; measured here: W530 green channel, cytotoxicity proxy
Procedure, shortened: (§1)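 Beta-lactamase reporter inhibition, read as CCF4 fluorescence ratio (ex 405, em 460/530 nm) after 2 h at RT. HEK293T UAS-bla cells, 2500/well, were stimulated with 9-cis-RA at 500 or 100 nM final alongside test compound for 18 h at 37 C.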

[3] = target: Retinoic acid receptor RXR-alpha (Homo sapiens) (UniProt P19793); experiment: as above; conditions: HEK293T RXRa-UAS-bla, beta-lactamase ratio, antagonist mode
Procedure, shortened: as §1

[4] = target: Thyroid hormone receptor beta (Homo sapiens) (UniProt P10828); experiment: qHTS assay for small molecule antagonists of thyroid hormone receptor beta signaling (AID 588547; active means well fitted inhibition curve with a large enough effect in the signal ratio, with a control signal flat, not every such curve was filed as active; the % refers to the signal ratio;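 further: cells stimulated with 0.4 nM T3 agonist during compound exposure; on the % scale 0 is the no-effect control and ±100 the full control effect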); conditions: TR-UAS-bla HEK293, beta-lactamase ratio, antagonist mode, 18 h
Procedure, shortened: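 TR-UAS-bla GripTite HEK293 cells in 2% charcoal/dextran FBS medium were preincubated 4 h at 37 C, given compound (0.59 nM to 92 uM) plus 0.4 nM T3 (final) for 18 h, then CCF4 for 2 h at RT; Hill fit gave IC50.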

[5] = target: Voltage-gated inwardly rectifying potassium channel KCNH2 (Homo sapiens) (UniProt Q12809); experiment: qHTS Assay for Small Molecule Inhibitors of the Human hERG Channel Activity (AID 588834); conditions: U2OS BacMam hERG, FluxOR thallium flux fluorescence; series mostly up to 92.2 µM;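 further: lower thallium flux fluorescence means stronger hERG block; nearly all actives have a fitted effect of over 50% in size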; further: potency means the concentration at half of the fitted maximal effect
Procedure, shortened: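 U2OS cells BacMam-transduced with hERG, 2000 cells/well, compound ~10 min at 37 °C before stimulation buffer. FluxOR thallium flux fluorescence read kinetically on FDSS; decrease indicates block; AC50 from Hill fits.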

[6] = qHTS assay for small molecule agonists of the antioxidant response element (ARE) signaling pathway (AID 651741; active means well fitted activation curve with a large enough effect in the signal ratio; the % refers to the signal ratio; further: % of control where 0% means no effect); conditions: HepG2 ARE-bla reporter, beta-lactamase FRET ratio, 16 h; series mostly up to 96 µM
Procedure, shortened: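 Compounds in DMSO are pinned onto HepG2 ARE-bla cells (2,000/well) that were preincubated 5 h; plates stay 16 h at 37 C, then beta-lactamase activity is detected with LiveBLAzer B/G substrate by fluorescence.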

[7] = qHTS assay for small molecule activators of the p53 signaling pathway (AID 651743; active means well fitted activation curve with a large enough effect in the signal ratio, not every such curve was filed as active; the % refers to the signal ratio; further: % of control where 0% means no effect); conditions: HCT-116 p53RE-bla, beta-lactamase FRET ratio, 16 h; stronger effect = higher value
Procedure, shortened: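 Cell-based beta-lactamase reporter (p53 response elements, HCT-116 background). After a 5-hour preincubation, cells received compound for 16 hours at 37 C; substrate development ran 2 hours at room temperature.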

[8] = target: Thyroid hormone receptor beta (Homo sapiens) (UniProt P10828); experiment: qHTS assay for small molecule agonists of thyroid hormone receptor beta signaling (AID 588545; calls by dose curve); conditions: TR-UAS-bla GripTite HEK 293, beta-lactamase ratio, agonist mode, 18 h, percent of T3 response, DMSO as zero; series mostly up to 76.7 µM
Procedure, shortened: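 In this cell-based screen, titrated compounds act on HEK 293 cells held in medium with 2% charcoal/dextran FBS, NEAA and pyruvate for 18 hrs at 37 C. Responses are expressed relative to T3 (10 nM) as 100% and basal DMSO as 0%.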

[9] = qHTS assay for small molecule activators of the nuclear factor-kappa B (NF-kB) signaling pathway (AID 651749; active means well fitted activation curve with a large enough effect in the signal ratio; the % refers to the signal ratio; further: % of control where 0% means no effect); conditions: NF-kB-bla ME-180 cells, beta-lactamase FRET ratio, 16 h; stronger effect = higher value
Procedure, shortened: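 Screening used 2,000 ME-180 reporter cells per well exposed to pinned compound (23 nL) or DMSO; after 16 hr at 37C, beta-lactamase expression under NF-kB control was assessed through FRET.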

Chain of Retinoic acid receptor RXR-alpha (Homo sapiens) (P19793 whole entry, looked up): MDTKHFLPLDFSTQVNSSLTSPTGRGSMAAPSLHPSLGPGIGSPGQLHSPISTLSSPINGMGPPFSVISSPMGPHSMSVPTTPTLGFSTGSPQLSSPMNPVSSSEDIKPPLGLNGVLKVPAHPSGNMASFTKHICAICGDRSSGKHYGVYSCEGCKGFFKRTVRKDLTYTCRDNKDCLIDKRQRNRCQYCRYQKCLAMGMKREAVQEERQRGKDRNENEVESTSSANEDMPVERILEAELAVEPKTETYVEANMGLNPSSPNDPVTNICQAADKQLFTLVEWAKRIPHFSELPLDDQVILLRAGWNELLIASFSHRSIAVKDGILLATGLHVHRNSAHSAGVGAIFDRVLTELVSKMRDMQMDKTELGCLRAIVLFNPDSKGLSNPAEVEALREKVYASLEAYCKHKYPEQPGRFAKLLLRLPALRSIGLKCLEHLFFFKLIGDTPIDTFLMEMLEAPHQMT
Chain of Thyroid hormone receptor beta (Homo sapiens) (P10828 whole entry, looked up): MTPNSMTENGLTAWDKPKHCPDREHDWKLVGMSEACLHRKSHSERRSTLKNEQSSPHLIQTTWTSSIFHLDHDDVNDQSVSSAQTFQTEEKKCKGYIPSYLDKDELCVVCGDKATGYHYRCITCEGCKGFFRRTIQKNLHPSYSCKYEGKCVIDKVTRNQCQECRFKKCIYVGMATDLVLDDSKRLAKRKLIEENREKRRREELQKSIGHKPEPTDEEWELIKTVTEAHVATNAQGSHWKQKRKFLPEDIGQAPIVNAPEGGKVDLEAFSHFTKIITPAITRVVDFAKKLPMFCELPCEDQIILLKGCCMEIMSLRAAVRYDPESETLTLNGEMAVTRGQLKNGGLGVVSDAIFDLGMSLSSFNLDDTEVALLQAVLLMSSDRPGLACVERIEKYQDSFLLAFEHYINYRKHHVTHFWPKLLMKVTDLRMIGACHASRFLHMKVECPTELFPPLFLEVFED
Chain of Voltage-gated inwardly rectifying potassium channel KCNH2 (Homo sapiens) (Q12809 whole entry, looked up): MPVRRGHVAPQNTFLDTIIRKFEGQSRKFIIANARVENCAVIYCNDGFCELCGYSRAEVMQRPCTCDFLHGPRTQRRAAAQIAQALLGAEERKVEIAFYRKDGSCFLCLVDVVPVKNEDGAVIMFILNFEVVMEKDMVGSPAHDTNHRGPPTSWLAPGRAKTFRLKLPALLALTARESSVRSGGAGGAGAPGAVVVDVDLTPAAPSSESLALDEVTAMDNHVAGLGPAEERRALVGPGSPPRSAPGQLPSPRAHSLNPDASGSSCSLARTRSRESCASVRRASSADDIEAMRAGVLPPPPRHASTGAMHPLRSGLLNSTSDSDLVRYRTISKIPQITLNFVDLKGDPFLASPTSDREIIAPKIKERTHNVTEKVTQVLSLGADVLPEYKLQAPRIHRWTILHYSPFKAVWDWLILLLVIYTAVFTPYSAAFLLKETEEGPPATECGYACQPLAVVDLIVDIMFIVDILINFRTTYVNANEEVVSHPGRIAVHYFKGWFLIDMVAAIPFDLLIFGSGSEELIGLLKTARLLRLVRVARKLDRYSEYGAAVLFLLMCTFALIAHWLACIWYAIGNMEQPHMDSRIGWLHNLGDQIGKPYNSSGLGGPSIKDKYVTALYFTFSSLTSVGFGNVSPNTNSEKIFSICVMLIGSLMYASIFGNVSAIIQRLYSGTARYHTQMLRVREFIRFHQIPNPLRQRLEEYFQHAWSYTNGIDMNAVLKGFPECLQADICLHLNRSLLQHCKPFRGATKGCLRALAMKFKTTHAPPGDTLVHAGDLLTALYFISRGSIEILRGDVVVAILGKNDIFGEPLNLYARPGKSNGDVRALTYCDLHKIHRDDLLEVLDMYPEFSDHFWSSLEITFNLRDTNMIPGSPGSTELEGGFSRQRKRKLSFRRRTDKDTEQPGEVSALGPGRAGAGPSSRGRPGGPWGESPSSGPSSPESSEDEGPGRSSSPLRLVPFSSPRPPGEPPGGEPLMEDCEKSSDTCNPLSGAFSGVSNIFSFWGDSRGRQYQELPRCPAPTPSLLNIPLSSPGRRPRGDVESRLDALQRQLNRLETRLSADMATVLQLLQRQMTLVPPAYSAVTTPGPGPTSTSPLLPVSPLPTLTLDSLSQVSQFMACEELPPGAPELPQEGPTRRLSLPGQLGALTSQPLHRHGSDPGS

Structure (SMILES): Nc1nc(CC(=O)O)cs1
- max response [1]: -4.19%
- max response [2]: -14%
- max response [3]: -13.3% (inactive)
- activity change % (negative = inhibition) [4]: 1.64% (inactive)
- Potency [5]: inactive
- Potency [6]: inactive
- activation [7]: -1.45% (inactive)

Structure (SMILES): CCCCC(CC)CO (stereo unspecified)
- max response [1]: -6.11%
- max response [2]: -1.2%
- max response [3]: 16% (inactive)
- activity change % (negative = inhibition) [4]: -6.25% (inactive)
- Potency [5]: inactive
- Potency [6]: inactive
- activation [7]: -4.64% (inactive)

Structure (SMILES): S=C([S-])NCCNC(=S)[S-].[Zn+2]
- activity change % (negative = inhibition) [4]: 6.23% (inactive) and -0.322% (inactive)
- Potency [5]: inactive

Structure (SMILES): CCCCCCCN
- max response [1]: -16.2%
- outcome [8]: inactive
- max response [2]: 3.38%
- max response [3]: -5.49% (inactive)
- activity change % (negative = inhibition) [4]: 3.05% (inactive)
- Potency [5]: inactive
- activation [7]: -0.0412% (inactive)

Structure (SMILES): CC(C)CCOC(=O)/C=C/c1ccccc1
- max response [1]: 7.69%
- outcome [8]: inactive
- max response [2]: 5.75%
- max response [3]: -10.7% (inactive)
- activity change % (negative = inhibition) [4]: -18.5% (inactive)
- Potency [5]: 22.4 µM (active)
- activation [7]: 1.36% (inactive)
- activation [9]: -1.28% (inactive)

Structure (SMILES): C[C@@H]1CC2(OC[C@]3(C)O[C@H]23)O[C@H]2C[C@@]3(C)[C@@H]4CC[C@H]5C(C)(C)C(O[C@@H]6OC[C@@H](O)[C@H](O)[C@H]6O)CC[C@@]56C[C@@]46CC[C@]3(C)[C@@H]12 (stereo partly specified)
- activity change % (negative = inhibition) [4]: 4.18% (inactive)
- Potency [5]: inactive
- activation [7]: -7.18% (inactive)
- activation [9]: -1.67% (inactive)

Structure (SMILES): Cc1cc(C2(c3cc(C)c(O)cc3C)OS(=O)(=O)c3ccccc32)c(C)cc1O
- max response [1]: -3.17%
- outcome [8]: inactive
- max response [2]: -12.4%
- max response [3]: 0.408% (inactive)
- activity change % (negative = inhibition) [4]: -15% (inactive)
- Potency [5]: inactive
- activation [7]: -5.82% (inactive)

Structure (SMILES): C=C(C)C(=O)OCC(C)C
- max response [1]: -16.8%
- outcome [8]: inactive
- max response [2]: -5.76%
- max response [3]: -6.82% (inactive)
- activity change % (negative = inhibition) [4]: 1.27% (inactive)
- Potency [5]: inactive
- activation [7]: -1.84% (inactive)

Structure (SMILES): Cc1ccc(Cl)cc1
- max response [1]: 0.942%
- max response [2]: -3.57%
- max response [3]: 8.67% (inactive)
- Potency [5]: inactive
- Potency [6]: inactive
- activation [7]: -2.72% (inactive)

Structure (SMILES): CC(C)(c1cc(Br)c(OCC(Br)CBr)c(Br)c1)c1cc(Br)c(OCC(Br)CBr)c(Br)c1 (stereo unspecified)
- max response [2]: -15.9%
- max response [3]: 2.49% (inactive)
- activity change % (negative = inhibition) [4]: -9.17% (inactive)
- Potency [5]: inactive
- Potency [6]: inactive
- activation [7]: 2.84% (inactive)

Structure (SMILES): CC(=O)C1(C)CC2=C(CCCC2(C)C)CC1C (stereo unspecified)
- max response [1]: -9.8%
- max response [2]: -2.18%
- max response [3]: 25.5% (inactive)
- activity change % (negative = inhibition) [4]: -1.03% (inactive)
- Potency [5]: 15.8 µM (active)
- Potency [6]: inactive
- activation [7]: -2.14% (inactive)

Structure (SMILES): Cc1ccc(N(C)C)cc1
- max response [1]: 5.65%
- max response [2]: -1.89%
- max response [3]: 25.4% (inactive)
- activity change % (negative = inhibition) [4]: 13.9% (inactive)
- Potency [5]: inactive
- Potency [6]: inactive
- activation [7]: -2.63% (inactive)
- activation [9]: -0.0617% (inactive)

Structure (SMILES): CCOc1ccc(NC(C)=O)cc1N
- max response [1]: 3.78%
- outcome [8]: inactive
- activity change % (negative = inhibition) [4]: 2.46% (inactive)
- Potency [5]: inactive
- Potency [6]: inactive
- activation [7]: -6.53% (inactive)
- activation [9]: -1.6% (inactive)

Structure (SMILES): NC(=O)CCCCC(N)=O
- max response [1]: -19.9%
- outcome [8]: inactive
- max response [2]: -2.99%
- max response [3]: 6.15% (inactive)
- activity change % (negative = inhibition) [4]: 2% (inactive)
- Potency [5]: inactive
- activation [7]: -2.38% (inactive)

Structure (SMILES): COc1ccccc1[N+](=O)[O-]
- max response [2]: -6.53% and 1.73%
- max response [3]: 20.4% (inactive) and 0.175% (inactive)
- activity change % (negative = inhibition) [4]: -3.34% (inactive) and -9.45% (inactive)
- Potency [5]: inactive
- Potency [6]: inactive
- activation [7]: -2.31% (inactive) and 1.29% (inactive)

Structure (SMILES): O=[N+]([O-])c1ccc2nc[nH]c2c1
- max response [1]: -26.8%
- outcome [8]: inactive
- activity change % (negative = inhibition) [4]: 5.36% (inactive)
- Potency [5]: inactive
- Potency [6]: inactive
- activation [9]: 0.954% (inactive)

Structure (SMILES): Nc1nc2ccccc2[nH]1
- outcome [8]: inactive
- max response [2]: -22%
- max response [3]: -2.52% (inactive)
- activity change % (negative = inhibition) [4]: 16% (inactive)
- Potency [5]: inactive
- Potency [6]: inactive
- activation [7]: 1.82% (inactive)

Structure (SMILES): OC1CCCC1
- max response [1]: -0.127%
- max response [2]: -8.22%
- max response [3]: 5.18% (inactive)
- activity change % (negative = inhibition) [4]: 8.64% (inactive)
- Potency [5]: inactive
- Potency [6]: inactive
- activation [9]: 1.54% (inactive)
